High-throughput results from PubChem.
PNC inhibitor = perinucleolar compartment assembly inhibition | 140,000 compounds, 3.1% hits | PC3M PTB-GFP, PNC prevalence imaging, 16 h; active compounds read low | activity change (PNC), negative = inhibition, % at 10 µM | AID 2417;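 active = readout at or below -70, meaning at least 70% loss of cells showing the perinucleolar compartment, a nuclear body marking cancer cells; inconclusive = readout between -30 and a set limit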
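PC3M cells stably expressing PTB-GFP, 750–1000 cells/well, treated 16 h at 37 °C with compound (23 nl of library stock), in duplicate. After paraformaldehyde fixation and Hoechst stain, imaged at 20x; PNC prevalence scored by image analysis.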
12-hLO inh = inhibitors of human 12-lipoxygenase (ALOX12); P18054; purified 12-hLO, xylenol orange hydroperoxide absorbance; Potency, µM (top dose mostly 57.1 µM), hits mostly inhibitors; 150,000 compounds, 0.12% hits; also: nearly all actives have a fitted effect of over 55% in size
Target sequence (P18054 whole entry, looked up): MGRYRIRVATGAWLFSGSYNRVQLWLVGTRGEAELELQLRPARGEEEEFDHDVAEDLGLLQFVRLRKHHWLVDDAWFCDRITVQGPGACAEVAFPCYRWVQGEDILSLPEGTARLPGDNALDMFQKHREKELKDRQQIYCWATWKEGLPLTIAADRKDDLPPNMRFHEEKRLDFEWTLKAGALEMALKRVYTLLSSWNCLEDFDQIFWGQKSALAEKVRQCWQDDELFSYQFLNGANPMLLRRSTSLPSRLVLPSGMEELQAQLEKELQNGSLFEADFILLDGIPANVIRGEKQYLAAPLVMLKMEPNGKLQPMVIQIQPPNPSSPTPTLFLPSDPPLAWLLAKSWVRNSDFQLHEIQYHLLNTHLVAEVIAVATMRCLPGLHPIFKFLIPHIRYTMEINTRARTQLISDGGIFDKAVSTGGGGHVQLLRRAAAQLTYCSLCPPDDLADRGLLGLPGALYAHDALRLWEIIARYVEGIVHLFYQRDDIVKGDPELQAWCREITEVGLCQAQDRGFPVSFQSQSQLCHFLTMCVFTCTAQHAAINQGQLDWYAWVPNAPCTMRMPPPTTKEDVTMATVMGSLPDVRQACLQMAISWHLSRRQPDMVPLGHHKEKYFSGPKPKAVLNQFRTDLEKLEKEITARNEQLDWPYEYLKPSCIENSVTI
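Lipoxygenase turnover measured by absorbance at 573 and 405 nm after Fe-XO development. Human 12hLO 150 nM, arachidonate 40 uM, pH 7.0 Hepes buffer with detergent; 15 min compound preincubation, 30 min reaction.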
ALOX15B inhib = inhibitors of human 15-lipoxygenase 2 (ALOX15B); purified 15hLO-2, xylenol orange hydroperoxide absorbance; Potency, µM (top dose mostly 57.1 µM), most hits filed as inhibitors; 110,000 compounds, 0.56% hits; also: nearly all actives have a fitted effect of over 60% in size
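Read-out: hydroperoxide product oxidises ferrous iron, measured as xylenol orange complex via the 573-to-405 nm absorbance ratio after 30 min. Reaction: 50 nM enzyme, 15 min compound preincubation, 45 uM arachidonic acid, 90 min RT, Hepes pH 7.5 with Triton X-100.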
Each line names hits and unclear results; the compound was inactive in the other large screens. Compounds with a hit are over-represented: about 3.2% of the library has one in this group of screens. Unless noted, calls follow the shape of the dose curve; as a rule, active = well fitted curve in the direction sought with a large enough effect; inconclusive = small, poorly fitted or top-dose-only effect, or another doubt; inactive = no such curve, though single readings can be large; an effect the other way counts as inactive or inconclusive.

CC(C)Cn1c2c(c(O)c(C(=O)Nc3ncccc3O)c1=O)CCCC2	PNC inhibitor -90.9
Cc1c(C(=O)NC(=S)Nc2ccccc2N2CCCC2)cccc1[N+](=O)[O-]	PNC inhibitor inconclusive (no result: ALOX15B inhib)
COc1ccc(-c2csc(-c3cc4ccccc4oc3=N)n2)cc1	PNC inhibitor -93 (no result: ALOX15B inhib)
COc1c2c(nc3occc13)C(CC=C(C)C)(OC)C(O)CC2 (stereo unspecified)	PNC inhibitor -100 (no result: ALOX15B inhib)
Cc1cc(C)n(-c2nnc3n2N=C(c2c[nH]c4ccccc24)CS3)n1	none
CC(C)NC(=O)CCNS(=O)(=O)c1ccc(Br)cc1	none
CCc1cccc2c(C(=O)CSc3nncn3-c3ccccc3OC)c[nH]c12	none (no result: ALOX15B inhib)
O=C(CN1CCN(C/C=C/c2ccccc2)CC1)Nc1cc([N+](=O)[O-])ccc1Cl	PNC inhibitor -124 (no result: ALOX15B inhib)
O=C(COC(=O)c1ccc(S(=O)(=O)NCc2ccco2)cc1)Nc1ccccc1OC(F)F	PNC inhibitor -101
CCN(CC)S(=O)(=O)c1ccc(C)c(NC(=O)CN(C)C)c1	PNC inhibitor -84 (no result: ALOX15B inhib)
O=C(Nc1ccccc1)c1ccc(NCCN2CCOCC2)c(S(=O)(=O)N2CCOCC2)c1	none
ClCc1csc(-c2ccc(Cl)cc2)n1	PNC inhibitor -113 (no result: ALOX15B inhib)
COc1ccc(CCNC(=O)CSc2nnc(Cc3csc(N)n3)n2C)cc1OC	PNC inhibitor -95
CS(=O)(=O)N1CCC2(CCN(c3ccccc3)CC2)CC1	none (no result: PNC inhibitor)
COc1cccc(NC(=O)C(C#N)Cc2ccncc2)c1 (stereo unspecified)	none
CCOc1ccc(-n2c(N)c(C(=O)NCc3cccnc3)sc2=S)cc1	none
CCCCNCc1cc(OCC)c(OCC(N)=O)cc1Br	none
O=C(NNC(=O)C1CCCCC1)C(=O)NC1CCCCC1	none
CCONC(=O)Nc1ccccc1	PNC inhibitor inconclusive (no result: ALOX15B inhib)
Cc1cc(NC(=O)CN2CCN(C/C=C/c3ccccc3)CC2)c([N+](=O)[O-])cc1C	none (no result: ALOX15B inhib)
CC(C)c1nnc(NC(=O)CCC(=O)NC2CCCc3ccccc32)s1 (stereo unspecified)	none (no result: ALOX15B inhib)
O=C(O)c1ccc(SSc2ccc(C(=O)O)cn2)nc1	none (no result: PNC inhibitor)
CC(OC(=O)c1cc2sccc2n1C)C(=O)NCc1cccs1 (stereo unspecified)	PNC inhibitor -81
Cc1cc(C)n(-c2nc3ccccc3nc2N2CCC(C)CC2)n1	none
COc1ccc(CN(C(=O)c2snc(C(N)=O)c2N)C(C(=O)NC(C)(C)C)c2ccco2)cc1 (stereo unspecified)	PNC inhibitor -101.3
COc1cccc(-c2nc(C(N)=O)c3[nH]c(=O)n(-c4cccc(Cl)c4)c3n2)c1OC	none
CN(C)c1ncc2nc(-c3ccc(F)cc3)c(=O)n(-c3ccccc3)c2n1	none (no result: PNC inhibitor, 12-hLO inh)
CCC(=O)Nc1cccc(NC(=O)c2cccc([N+](=O)[O-])c2C)c1	none (no result: ALOX15B inhib)
O=c1cc(-c2cccc(O)c2O)oc2ccccc12	12-hLO inh inconclusive, ALOX15B inhib 15.8µM (no result: PNC inhibitor)
CC1CCC(C(C)C)C(OCC(O)CN2CCOCC2)C1 (stereo unspecified)	PNC inhibitor -110
Cc1cc(NS(=O)(=O)Cc2ccccc2)cc(C)c1OCC(=O)N1CCOCC1	PNC inhibitor -96
O=C(O)C1CC(=O)n2c(nc3ccccc32)S1 (stereo unspecified)	none
CN(C)CCc1c[nH]c2ccc(CC3COC(=O)N3)cc12 (stereo unspecified)	none (no result: PNC inhibitor)
CCOc1c(C)cc2[nH]c(CCC(=O)O)nc2c1C	PNC inhibitor -119 (no result: ALOX15B inhib)
COc1ccc(OC)c(-c2c3cc(O)c(=O)cc-3oc3cc(O)c(O)cc23)c1	12-hLO inh inconclusive (no result: ALOX15B inhib)
CO[C@H]1OC[C@@]2(C)[C@@H]3C4=C(CN2C(=O)OC(C)(C)C)[C@H](C)[C@H](CO)[C@H](CO)[C@H]4CC[C@H]13	none (no result: PNC inhibitor)
C=C1CCC2C(CC2(C)C)C(=C)CC/C1=N/O (stereo unspecified)	none (no result: PNC inhibitor)
CCOC(=O)CN1C(=O)N[C@@H](c2ccccc2)[C@H](C(=O)OC)[C@H]1C	none (no result: PNC inhibitor, ALOX15B inhib)
COc1ccc(OC2C(=O)N(Cc3ccc(F)cc3)C2c2ccc(OC)c(OC)c2)cc1 (stereo unspecified)	none
CCOc1ccc(CNC(=S)N/N=C\c2ccc([N+](=O)[O-])cc2)cc1	PNC inhibitor -92.2
COc1cc(C2C3=C(CC(C)(C)CC3=O)OC(N)=C2[N+](=O)[O-])ccc1O (stereo unspecified)	none (no result: ALOX15B inhib)
CN(C)S(=O)(=O)c1ccc(C(=O)OCC(=O)Nc2ccccc2OC(F)F)cc1	none
N=c1ccn2c(n1)O[C@@H]1[C@H](O)[C@H](CO)O[C@@H]12	none (no result: PNC inhibitor)
CCOC(=O)c1c(C)nc2c(c1-c1cc(OC)ccc1OC)C(=O)c1ccccc1-2	PNC inhibitor inconclusive
COc1ccc(C2=NOC(Cn3c(Cc4ccc(Cl)cc4)nc4c3c(=O)n(C)c(=O)n4C)C2)cc1 (stereo unspecified)	PNC inhibitor -108
COc1ccc(-c2noc(-c3cc4ccccc4oc3=O)n2)cc1	none
COCCCn1c(SCC(=O)NCc2ccccc2)nc2ccccc2c1=O	PNC inhibitor -100 (no result: ALOX15B inhib)
C=CCC1(O)CC(c2ccco2)NC(c2ccco2)C1CCC (stereo unspecified)	none
CC(C)(C)NC(=O)CSc1nncn1NCc1cccc2ccccc12	none
FC(F)(F)c1ccccc1-c1ccc2ncnc(NCc3cccnc3)c2c1	none (no result: PNC inhibitor, 12-hLO inh)
CC(c1ccccc1)C1C(C#N)=C(N)SC(N)=C1C#N (stereo unspecified)	none
CC(C)=CCC[C@](C)(O)C1CC=C(C)CC1 (stereo partly specified)	none (no result: PNC inhibitor)
CC(=O)Nc1nc(-c2ccccc2)ns1	PNC inhibitor -100 (no result: ALOX15B inhib)
S=C(NC1CCCCC1)NN(c1ccccc1)c1ccccc1	none (no result: ALOX15B inhib)
Cc1nn(C)cc1CNC(=O)c1cccc(F)c1	PNC inhibitor -98 (no result: ALOX15B inhib)
CC(=O)NC(=S)Nc1sc2c(c1C#N)CCCCC2	PNC inhibitor -115.2 (no result: ALOX15B inhib)
Cc1ccc(/C(=C\CN2CCCC2)c2ccccn2)cc1	none (no result: PNC inhibitor)
COc1ccc[nH]c1=O	PNC inhibitor inconclusive
O=C(c1cccs1)N1CCN(Cc2ccncc2)CC1	PNC inhibitor inconclusive
CSCCC(N)C(=O)NC(CC(C)C)C(=O)NC(Cc1ccccc1)C(=O)O (stereo unspecified)	none (no result: PNC inhibitor)
O=C(O)[C@H]1C[C@H](C(=O)O)N1	none (no result: PNC inhibitor)
COc1ccc(OC)c(/C=N/N(C)c2ccccc2)c1	none
CCn1cnc2scc(-c3ccccc3)c2c1=O	PNC inhibitor -107
C=C(C)CC1(NC(C)c2ccccc2)CCCCC1 (stereo unspecified)	PNC inhibitor -109 (no result: ALOX15B inhib)
CN(C)c1ccc2c(c1)OC(N)=C(C#N)C2c1cccc(F)c1 (stereo unspecified)	PNC inhibitor -85.0
CCOC(=O)c1ccc(COC(=O)c2ccc3c(c2)-c2ccccc2C3=O)cc1	none
